According to PubChem BioAssay (NCATS):
Results filed as inconclusive are left out. Activity calls are given as the source filed them. Calls come from the whole dose curve; as a rule, active = well fitted curve in the direction sought with a large enough effect; inconclusive = small, poorly fitted or top-dose-only effect, or another doubt; inactive = no such curve, though single readings can be large; an effect the other way counts as inactive or inconclusive.

Key:
W2 = test: qHTS profiling for inhibitors of Plasmodium falciparum proliferation (AID 504749);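 note: 0% = DMSO vehicle and full inhibition = artemisinin control; nearly all actives have a fitted effect of over 60% in size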; details: P. falciparum in erythrocytes, SYBR Green DNA, 72 h; series mostly up to 28.7 µM
In short: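 P. falciparum-infected erythrocytes (0.3% parasitemia, 2.5% hematocrit final) were exposed to compounds for 72 h at 37 C in 5% CO2, then lysed with SYBR Green buffer overnight at room temperature; parasite DNA fluorescence was normalized to artemisinin and DMSO controls.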

CRL-7250 = normal cell line; test: Cytotoxic Profiling of Annotated Libraries Using Quantitative High-Throughput Screening (AID 1296008); details: Five cell lines viability, CellTiter-Glo ATP luminescence, 48-72 h; max response: active compounds read low; note: nearly all actives have a fitted effect of over 60% in size; for max response: % is set by controls: 0 for no effect and ±100 for the full control effect
In short: (§1)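 Compounds were pin-transferred onto cells and incubated 48 or 72 hr at 37 degree Celsius, 95% humidity. CellTiter-Glo was added, plates sat 10 min at room temperature, then ATP-coupled luminescence was imaged as the viability read-out.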

HEK293 = test: as above; details: Five cell lines viability, CellTiter-Glo ATP luminescence, 48-72 h; max response: active compounds read low
In short: as §1

KB-3-1 = test: as above; details: Five cell lines viability, CellTiter-Glo ATP luminescence, 48-72 h; max response: active compounds read low
In short: as §1

NIH3T3 [1] = test: as above; details: Five cell lines viability, CellTiter-Glo ATP luminescence, 48-72 h; max response: active compounds read low
In short: as §1

MCC-13 = test: qHTS assay to identify novel small-molecules to repurpose for Merkel cell carcinoma treatment (AID 1296009); details: MCC and control cell lines, CellTiter-Glo viability, 72 h; series mostly up to 46 µM; note: nearly all actives have a fitted effect of over 60% in size; for activity change, negative = cytotoxicity: % is set by controls: 0 for no effect and ±100 for the full control effect
In short: (§2)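 Cells exposed to NPC (8-point) and MIPE (11-point) compound dilutions for 72 hr at 37 degree celsius; viability read by CellTiter-Glo luminescence, normalized to no-cell and DMSO in-plate controls.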

MCC-26 = test: as above; details: MCC and control cell lines, CellTiter-Glo viability, 72 h; series mostly up to 46 µM
In short: as §2

MKL-1 = test: as above; details: MCC and control cell lines, CellTiter-Glo viability, 72 h; series mostly up to 46 µM
In short: as §2

MKL-2 = test: as above; details: MCC and control cell lines, CellTiter-Glo viability, 72 h; series mostly up to 46 µM
In short: as §2

UISO = test: as above; details: MCC and control cell lines, CellTiter-Glo viability, 72 h; series mostly up to 46 µM
In short: as §2

WaGa = test: as above; details: MCC and control cell lines, CellTiter-Glo viability, 72 h; series mostly up to 46 µM
In short: as §2

C33A = test: Primary qHTS to identify gynecologic anti-cancer compounds using libraries of approved drugs and bioactive compounds (AID 1345084); details: Gynecologic cancer cell panel viability, ATPlite luminescence, 48 h; series mostly up to 57.5 µM; note: % is set by controls: 0 for no effect and ±100 for the full control effect; nearly all actives have a fitted effect of over 55% in size
In short: (§3)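 ATP-based viability (ATPlite), 1,000 cells/well, 16 h pre-incubation, 48 h compound at 37 C, 5% CO2, 15 min RT before read.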

CAOV3 = test: as above; details: Gynecologic cancer cell panel viability, ATPlite luminescence, 48 h; series mostly up to 57.5 µM
In short: as §3

CASKI = test: as above; details: Gynecologic cancer cell panel viability, ATPlite luminescence, 48 h; series mostly up to 57.5 µM
In short: as §3

Es-2 = test: as above; details: Gynecologic cancer cell panel viability, ATPlite luminescence, 48 h; series mostly up to 57.5 µM
In short: as §3

HeLa = test: as above; details: Gynecologic cancer cell panel viability, ATPlite luminescence, 48 h; series mostly up to 57.5 µM
In short: as §3

NIH3T3 [2] = test: qHTS assay to identify novel small-molecules to repurpose for Merkel cell carcinoma treatment (AID 1296009); details: MCC and control cell lines, CellTiter-Glo viability, 72 h; at 44.8 µM (top of the series); note: nearly all actives have a fitted effect of over 60% in size; for activity change, negative = cytotoxicity: % is set by controls: 0 for no effect and ±100 for the full control effect
In short: as §2

CCCCC(CC)COC(=O)/C=C/c1ccc(OC)cc1 (configuration not stated)
inactive: Potency (W2) | max response (CRL-7250) -9.77% | max response (HEK293) -2.18% | max response (KB-3-1) 15% | max response (NIH3T3 [1]) -7.17% | Potency (MCC-13) | Potency (MCC-26) | Potency (MKL-1) | Potency (MKL-2) | Potency (UISO) | Potency (WaGa) | Potency (C33A) | Potency (CAOV3) | Potency (CASKI) | Potency (Es-2) | Potency (HeLa)

CC(=O)N[C@@H](CCC(=O)O)C(=O)O
inactive: Potency (W2) | max response (CRL-7250) 2.81% | max response (HEK293) -7.38% | max response (KB-3-1) -11.1% | outcome (NIH3T3 [1]) | Potency (MCC-13) | Potency (MCC-26) | Potency (MKL-1) | Potency (MKL-2) | outcome (NIH3T3 [2]) | Potency (UISO) | Potency (WaGa) | Potency (C33A) | Potency (CASKI) | Potency (Es-2) | Potency (HeLa)

N=C(N)N1CCc2ccccc2C1
inactive: Potency (W2) | max response (CRL-7250) -4.65% | max response (HEK293) -8.82% | max response (KB-3-1) 4.15% | max response (NIH3T3 [1]) -1.16% | activity change, negative = cytotoxicity (MCC-13) 22.3% [at 4.84 µM] | activity change, negative = cytotoxicity (MCC-26) -4.65% [at 4.84 µM] | activity change, negative = cytotoxicity (MKL-1) -2.59% [at 4.84 µM] | activity change, negative = cytotoxicity (MKL-2) -8.08% [at 4.84 µM] | activity change, negative = cytotoxicity (UISO) -8.38% [at 4.84 µM] | activity change, negative = cytotoxicity (WaGa) -9.27% [at 4.84 µM] | activity change, negative = cytotoxicity (C33A) -2.35% [at 6.55 µM] | activity change, negative = cytotoxicity (CAOV3) 8.37% [at 6.55 µM] | activity change, negative = cytotoxicity (CASKI) -9.81% [at 6.55 µM] | activity change, negative = cytotoxicity (Es-2) -6.19% [at 6.55 µM] | activity change, negative = cytotoxicity (HeLa) -13.2% [at 6.55 µM]

COc1cc(C)nc(-n2nc(C)cc2OC)n1
inactive: Potency (W2) | max response (CRL-7250) -9.05% | max response (HEK293) -7.38% | max response (KB-3-1) 4.41% | outcome (NIH3T3 [1]) | Potency (MCC-13) | Potency (MKL-1) | Potency (MKL-2) | outcome (NIH3T3 [2]) | Potency (WaGa) | Potency (C33A) | Potency (CASKI) | Potency (Es-2) | Potency (HeLa)

OC[C@H]1O[C@@H](Oc2ccc(O)cc2)[C@H](O)[C@@H](O)[C@@H]1O
inactive: max response (CRL-7250) -17% | max response (HEK293) -74.1% | max response (KB-3-1) 3.33% | max response (NIH3T3 [1]) -45.3% | Potency (MCC-13) | Potency (MCC-26) | Potency (MKL-1) | Potency (MKL-2) | Potency (UISO) | Potency (C33A) | Potency (CAOV3) | Potency (CASKI) | Potency (Es-2) | Potency (HeLa)

CCCc1ncc(C[n+]2ccccc2C)c(N)n1
inactive: Potency (W2) | outcome (CRL-7250) | max response (HEK293) -18.1% | max response (KB-3-1) 2.61% | max response (NIH3T3 [1]) 2.55% | Potency (MCC-13) | Potency (MCC-26) | Potency (MKL-1) | Potency (MKL-2) | Potency (UISO) | Potency (WaGa) | Potency (C33A) | Potency (CAOV3) | Potency (CASKI) | Potency (Es-2) | Potency (HeLa)
